PubChem BioAssay (NCI)
Values joined by “and” are separate entries in the source; they are usually repeats but may differ in a detail not shown here. Equal entries are not always repeated. Compounds without any hit were thinned out: in the full panel of roughly 83,000, 20% have a hit.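 Treatment: one concentration, 48 hours, 96-well format. Scoring: percent growth, with anything below 10 considered active.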

Key:
Test in all cases: NCI-60 one-dose screen, 48 h (100 = growth as untreated, 0 = no growth, -100 = all killed)
Conditions in all cases: 10 µM unless noted
[1] = tested on: NCI-H23 lung
[2] = tested on: NCI-H226 lung
[3] = tested on: NCI-H322M lung
[4] = tested on: HOP-62 NSCLC
[5] = tested on: NCI-H460 lung
[6] = tested on: HOP-92 NSCLC
[7] = tested on: NCI-H522 lung
[8] = tested on: A549/ATCC NSCLC
[9] = tested on: 786-0 renal
[10] = tested on: COLO 205 colon
[11] = tested on: DU-145 prostate
[12] = tested on: K-562 leukemia
[13] = tested on: MALME-3M melanoma
[14] = tested on: MDA-MB-231 breast
[15] = tested on: RXF 393 renal
[16] = tested on: SF-268 CNS
[17] = tested on: SF-295 CNS
[18] = tested on: SF-539 CNS
[19] = tested on: UACC-257 melanoma
[20] = tested on: M14 melanoma

Measured: growth

CCOC(=O)c1ccc(C(=N)N)cc1
inactive: [1] 99% | [2] 106% | [3] 117% | [4] 108% | [5] 103% | [6] 80.2% | [7] 102% | [8] 107% | [9] 106% | [10] 114% | [11] 106% | [12] 101% | [13] 108% | [14] 120% | [15] 95.4% | [16] 104% | [17] 101% | [18] 105% | [19] 96.8% | [20] 108%

C(=N\OCCc1ccccc1)/c1ccccn1
inactive: [1] 109% | [2] 121% and 108% | [3] 138% and 105% | [4] 127% | [5] 103% and 111% | [6] 103% | [7] 112% and 102% | [8] 102% and 101% | [9] 96.7% and 97.1% | [10] 135% and 115% | [11] 111% and 106% | [12] 115% | [13] 153% and 95.9% | [14] 124% and 112% | [15] 116% and 119% | [16] 107% and 105% | [17] 96.6% | [18] 104% and 93.6% | [19] 109% and 104% | [20] 115% and 117%

S=c1ccc2ccccc2[nH]1
inactive: [1] 107% and 101% | [2] 90.2% and 104% | [3] 96.8% and 96.2% | [4] 92.2% and 93.3% | [5] 107% | [6] 86.5% and 94.5% | [7] 93.3% and 89.6% | [8] 95.7% and 94.4% | [9] 107% and 106% | [10] 94.3% and 114% | [11] 115% and 111% | [12] 90.7% and 103% | [13] 85.9% and 98.5% | [14] 93.9% and 100% | [15] 106% and 105% | [16] 107% and 99.7% | [17] 104% and 109% | [18] 97.9% and 102% | [19] 101% and 92.3% | [20] 99.6% and 107%

O=C1Cc2ccccc2C(=O)N1
inactive: [1] 103% | [2] 101% | [3] 96.3% | [4] 84.6% | [5] 110% | [6] 49.9% | [7] 77.2% | [8] 86.1% | [9] 82.1% | [10] 99.2% | [11] 112% | [12] 46.9% | [13] 104% | [14] 44.1% | [15] 99.1% | [16] 97% | [17] 102% | [18] 103% | [19] 89.4% | [20] 95.3%

CC1(CO)CCCC1NCCNC1CCCC1(C)CO (stereo not given)
inactive: [1] 109% and 107% | [2] 99.5% and 102% | [3] 139% and 98.2% | [4] 109% and 100% | [5] 104% and 112% | [6] 82.8% and 101% | [7] 94.3% | [8] 105% and 104% | [9] 101% and 102% | [10] 114% and 103% | [11] 120% and 88.9% | [12] 110% and 99% | [13] 116% and 103% | [14] 92.2% and 113% | [15] 109% and 119% | [16] 115% and 105% | [17] 94.9% and 105% | [18] 103% and 105% | [19] 100% | [20] 96.7% and 103%

O=c1[nH]c(=O)c2[nH]c(=O)[nH]c2[nH]1
inactive: [1] 92.8% | [2] 93.2% | [3] 101% | [4] 105% | [5] 104% | [6] 89.9% | [7] 112% | [8] 104% | [9] 94.2% | [10] 105% | [11] 107% | [12] 135% | [13] 93.2% | [14] 101% | [15] 84.6% | [16] 103% | [17] 98.3% | [18] 97.7% | [19] 107% | [20] 91.5%

CC(=O)Nc1ccc2oc(=O)ccc2c1
inactive: [1] 101% | [2] 96.5% | [3] 101% | [4] 96.7% | [5] 109% | [6] 95% | [7] 93.3% | [8] 102% | [9] 81.6% | [10] 107% | [11] 100% | [12] 64.9% | [13] 110% | [14] 94.6% | [15] 103% | [16] 114% | [17] 108% | [18] 99.1% | [19] 104% | [20] 100%

Nc1c(Cl)cc2c(c1Br)C(=O)c1ccccc1C2=O
inactive: [1] 88.2% | [2] 99.5% | [3] 96% | [4] 101% | [5] 110% | [6] 125% | [7] 91.7% | [8] 98.1% | [9] 105% | [10] 104% | [11] 121% | [12] 83.5% | [13] 132% | [14] 83.3% | [15] 110% | [16] 108% | [17] 104% | [18] 84.6% | [19] 108% | [20] 108%

NC1=NC(c2ccccc2)N=C(Nc2ccccc2)N1 (stereo not given)
inactive: [1] 79.5% and 66.5% | [2] 81.7% and 52.5% | [3] 91.5% and 84.7% | [4] 78.1% and 74.8% | [5] 103% and 95% | [6] 81% and 89.1% | [7] 83.8% and 110% | [8] 94.1% and 106% | [9] 93.3% and 101% | [10] 91.7% and 63.4% | [11] 105% and 100% | [12] 53.4% and 65.1% | [13] 84.9% and 53.8% | [14] 101% and 74.6% | [15] 91.5% | [16] 49.2% and 54% | [17] 87.5% and 83.6% | [18] 84.8% and 55.2% | [19] 91.9% and 108% | [20] 81.9% and 75.9%

Cc1cc(Cl)nc(Nc2ccccc2)n1
inactive: [1] 95.9% | [2] 91.2% | [3] 92% | [4] 62.9% | [5] 103% | [6] 91.2% | [7] 91% | [8] 104% | [9] 93.8% | [10] 114% | [11] 107% | [12] 79.9% | [13] 101% | [14] 105% | [15] 96.3% | [16] 99.1% | [17] 91.8% | [18] 96.6% | [19] 106% | [20] 97.6%

COc1cc(NCCCCCNC(C)C)c2ncccc2c1
inactive: [1] 104% and 90.3% | [2] 90.5% and 94% | [3] 82.7% and 104% | [4] 87.3% and 92.5% | [5] 103% and 117% | [6] 82.5% | [7] 92.2% and 42% | [8] 101% and 94.7% | [9] 94.4% and 89.3% | [10] 91.7% and 87.9% | [11] 111% | [12] 91.1% and 104% | [13] 99.6% and 125% | [14] 89% and 93.1% | [15] 90.9% and 92.6% | [16] 93.5% | [17] 104% and 102% | [18] 91.9% and 78.1% | [19] 113% and 80.2% | [20] 96.9% and 90.2%
